Compounds without any hit were thinned out: in the full panel of roughly 79,000, 15% have a hit. The source made the active and inactive calls. Cut-off read from the data, not from the text of the source: active = growth inhibition above about 70%; inactive = the rest.
Columns and labels:
[1] = NCI Yeast Anticancer Drug Screen. Data for the rad52 strain (AID 147);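 note: 0% = growth of vehicle-treated control cultures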; conditions: S. cerevisiae rad52 mutant growth inhibition, active compounds read high
Summary of the method: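 Screen used a yeast mutant impaired in DNA repair. After compound exposure, growth was measured. Values reflect inhibition compared with vehicle-treated cells.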

[2] = NCI Yeast Anticancer Drug Screen. Data for the wt1 strain (AID 149);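 note: 0% = growth of vehicle-treated wt1 cultures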; conditions: S. cerevisiae wt1 strain (SPY 50644) growth inhibition, active compounds read high
Summary of the method: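 Measured: growth of wt1 yeast under compound versus vehicle treatment, reported as inhibition.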

[3] = NCI Yeast Anticancer Drug Screen. Data for the rad50EPP+ strain (AID 151);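 note: 0% = growth of vehicle-treated control cultures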; conditions: S. cerevisiae rad50 mutant strain, active compounds read high
Summary of the method: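 Exposing the rad50EPP+ strain to each compound, growth was compared with vehicle-only cultures to give inhibition.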

[4] = NCI Yeast Anticancer Drug Screen. Data for the mgt1 strain (AID 153); conditions: S. cerevisiae mgt1 mutant growth inhibition, active compounds read high
Summary of the method: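 Genetically defined yeast (mgt1) treated with compound; inhibition of growth expressed against vehicle-treated controls.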

[5] = NCI Yeast Anticancer Drug Screen. Data for the rad50 strain (AID 155);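 note: 0% = growth of vehicle-only cultures of the same strain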; conditions: S. cerevisiae rad50 strain growth inhibition, active compounds read high
Summary of the method: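 Growth of the mutant yeast was measured after compound exposure and referenced to vehicle-treated cultures.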

[6] = NCI Yeast Anticancer Drug Screen. Data for the mec2-1 strain (AID 157); conditions: S. cerevisiae mec2-1 strain, active compounds read high
Summary of the method: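 Readout is yeast growth inhibition, normalised to vehicle-treated controls, in the mec2-1 strain exposed to compound.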

[7] = NCI Yeast Anticancer Drug Screen. Data for the rad14 strain (AID 159);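 note: 0% = growth of vehicle-treated control cultures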; conditions: S. cerevisiae rad14 strain growth inhibition, active compounds read high
Summary of the method: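 Here, inhibition of yeast growth was measured after compound exposure, using a strain with a genetic defect in DNA damage repair and vehicle-treated cultures as the reference.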

[8] = NCI Yeast Anticancer Drug Screen. Data for the sgs1 mgt1 strain (AID 161);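 note: 0% = growth of cultures given vehicle only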; conditions: S. cerevisiae sgs1 mgt1 strain, active compounds read high
Summary of the method: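 Compounds are added to genetically altered yeast, and growth is compared with cultures given vehicle alone to give percent inhibition.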

[9] = NCI Yeast Anticancer Drug Screen. Data for the CLN2oe strain (AID 163);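 note: 0% = growth of vehicle-only control cultures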; conditions: S. cerevisiae CLN2oe strain, active compounds read high
Summary of the method: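 Values reflect how much compound exposure reduced yeast growth, referenced to vehicle-exposed cells. Assay organism is a strain with a defined genetic change affecting cell-cycle control.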

[10] = NCI Yeast Anticancer Drug Screen. Data for the cln2 rad14 strain (AID 165);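 note: 0% = growth equal to vehicle treated cultures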; conditions: S. cerevisiae cln2 rad14 strain, active compounds read high
Summary of the method: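 Relative to vehicle controls, growth inhibition of compound-treated cln2 rad14 yeast was recorded.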

[11] = NCI Yeast Anticancer Drug Screen. Data for the bub3 strain (AID 167); conditions: S. cerevisiae bub3 mutant strain, active compounds read high
Summary of the method: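 Whole-cell yeast assay. The mutant strain was incubated with compounds, and growth inhibition was determined by comparison with vehicle-treated cells.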

[12] = NCI Yeast Anticancer Drug Screen. Data for the wt2 strain (AID 169);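 note: 0% = growth of vehicle-treated yeast cultures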; conditions: S. cerevisiae wt2 strain growth inhibition, active compounds read high
Summary of the method: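 Values express reduction in yeast growth under compound treatment, referenced to vehicle-treated cells.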

[13] = NCI Yeast Anticancer Drug Screen. Data for the mlh1 strain (AID 171);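 note: 0% = growth of vehicle-treated control cultures of the same strain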; conditions: S. cerevisiae mlh1 strain growth inhibition, active compounds read high
Summary of the method: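 Steps: expose the defined-mutant yeast strain to compound; expose a parallel culture to vehicle; measure growth; express compound effect as inhibition relative to the vehicle culture.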

[14] = NCI Yeast Anticancer Drug Screen. Data for the sgs1 strain (AID 173);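 note: 0% = growth of vehicle-only control cultures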; conditions: S. cerevisiae sgs1 mutant, active compounds read high
Summary of the method: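 Treat defined-mutant yeast with compound; measure growth; calculate inhibition relative to vehicle-treated cells.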

[15] = NCI Yeast Anticancer Drug Screen. Data for the mlh1 rad18 strain (AID 175); conditions: S. cerevisiae mlh1 rad18 strain growth inhibition, active compounds read high
Summary of the method: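 Test agents were incubated with a yeast strain of defined genotype (DNA damage repair defect). Inhibition of growth was derived by comparison with vehicle-exposed cultures.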

[16] = NCI Yeast Anticancer Drug Screen. Data for the rad18 strain (AID 177); conditions: S. cerevisiae rad18 mutant growth inhibition, active compounds read high
Summary of the method: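 A genetically defined yeast mutant impaired in DNA damage repair was treated with test compounds, then its growth was measured against cultures receiving vehicle alone.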

[17] = at 5.0 µM (retest, dose inferred, filed as 0.5)
[18] = at 50.0 µM (retest, dose inferred, filed as 5.0)

Measured: growth inhibition

C[CH2][Sn]([CH2]C)([O]C(=O)C(OC(C)=O)c1ccccc1)[O]C(=O)C(OC(C)=O)c1ccccc1 (stereo unspecified)
active: [1]; at 33.0 µM 71% | [1]; at 100.0 µM 92% | [2]; at 100.0 µM 91% | [4]; at 100.0 µM 93% | [5]; at 100.0 µM 91% | [6]; at 100.0 µM 91% | [9]; at 100.0 µM 90% | [11]; at 100.0 µM 88% | [12]; at 100.0 µM 93% | [13]; at 100.0 µM 93% | [14]; at 33.0 µM 78% | [14]; at 100.0 µM 94% | [16]; at 33.0 µM 77% | [16]; at 100.0 µM 92%
inactive: [1]; at 1.2 µM 3% | [1]; at 3.7 µM 3% | [1]; at 11.0 µM 15% | [2]; at 1.2 µM 0% | [2]; at 3.7 µM 0% | [2]; at 11.0 µM 5% | [2]; at 33.0 µM 47% | [3]; at 1.2 µM 0% | [3]; at 3.7 µM 2% | [3]; at 11.0 µM 7% | [3]; at 33.0 µM 9% | [3]; at 100.0 µM 9% | [4]; at 1.2 µM 0% | [4]; at 3.7 µM 0% | [4]; at 11.0 µM 4% | [4]; at 33.0 µM 49% | [5]; at 1.2 µM -4% | [5]; at 3.7 µM 4% | [5]; [17] 13% | [5]; at 11.0 µM -2% | [5]; at 33.0 µM 67% | [5]; [18] 25% | [5]; at 50.0 µM 37.7% | [6]; at 1.2 µM 1% | [6]; at 3.7 µM 5% | [6]; [17] -13% | [6]; at 11.0 µM 14% | [6]; at 33.0 µM 65% | [6]; [18] 6% | [6]; at 50.0 µM 35.1% | [7]; at 1.2 µM -2% | [7]; at 3.7 µM -3% | [7]; at 11.0 µM 2% | [7]; at 33.0 µM 14% | [7]; at 100.0 µM 57% | [8]; [17] 7% | [8]; [18] 10% | [8]; at 50.0 µM 20.5% | [9]; at 1.2 µM -15% | [9]; at 3.7 µM -3% | [9]; at 11.0 µM 4% | [9]; at 33.0 µM 47% | [10]; [17] 8% | [10]; [18] 44% | [10]; at 50.0 µM -23.2% | [11]; at 1.2 µM 1% | [11]; at 3.7 µM 4% | [11]; [17] -13% | [11]; at 11.0 µM 12% | [11]; at 33.0 µM 53% | [11]; [18] 54% | [11]; at 50.0 µM 54.4% | [12]; at 1.2 µM -1% | [12]; at 3.7 µM -2% | [12]; at 11.0 µM 1% | [12]; at 33.0 µM 57% | [13]; at 1.2 µM 1% | [13]; at 3.7 µM 0% | [13]; at 11.0 µM 4% | [13]; at 33.0 µM 47% | [14]; at 1.2 µM -1% | [14]; at 3.7 µM 4% | [14]; at 11.0 µM 15% | [15]; [17] 2% | [15]; [18] 10% | [15]; at 50.0 µM 18.4% | [16]; at 1.2 µM 4% | [16]; at 3.7 µM 16% | [16]; at 11.0 µM 37%

CC1OCC2OC(C)OC(C3C4=C(CC(C)(C)CC4=O)OC4=C3C(=O)CC(C)(C)C4)C2O1 (stereo unspecified)
inactive: [1]; at 1.2 µM 0% | [1]; at 3.7 µM 4% | [1]; at 11.0 µM 17% | [1]; at 33.0 µM 38% | [1]; at 100.0 µM 56% | [2]; at 1.2 µM -2% | [2]; at 3.7 µM 2% | [2]; at 11.0 µM 6% | [2]; at 33.0 µM 24% | [2]; at 100.0 µM 45% | [3]; at 1.2 µM -3% | [3]; at 3.7 µM -5% | [3]; at 11.0 µM -4% | [3]; at 33.0 µM -1% | [3]; at 100.0 µM 1% | [4]; at 1.2 µM -1% | [4]; at 3.7 µM 2% | [4]; at 11.0 µM 2% | [4]; at 33.0 µM 2% | [4]; at 100.0 µM 21% | [5]; at 1.2 µM 7% | [5]; at 3.7 µM -32% | [5]; [17] 10% | [5]; at 11.0 µM 49% | [5]; at 33.0 µM 61% | [5]; [18] 57% | [6]; at 1.2 µM 0% | [6]; at 3.7 µM 3% | [6]; [17] 7% | [6]; at 11.0 µM 12% | [6]; at 33.0 µM 28% | [6]; [18] -18% | [6]; at 50.0 µM 27.4% | [6]; at 100.0 µM 46% | [7]; at 1.2 µM -1% | [7]; at 3.7 µM -1% | [7]; at 11.0 µM 5% | [7]; at 33.0 µM 18% | [7]; at 100.0 µM 41% | [8]; [17] 5% | [8]; [18] 37% | [8]; at 50.0 µM 40.7% | [9]; at 1.2 µM -2% | [9]; at 3.7 µM -4% | [9]; at 11.0 µM -2% | [9]; at 33.0 µM -2% | [9]; at 100.0 µM -3% | [10]; [17] 5% | [10]; [18] 15% | [10]; at 50.0 µM 3.55% | [11]; at 1.2 µM 1% | [11]; at 3.7 µM 2% | [11]; [17] -46% | [11]; at 11.0 µM 7% | [11]; at 33.0 µM 29% | [11]; [18] 32% | [11]; at 50.0 µM 57.8% | [11]; at 100.0 µM 66% | [12]; at 1.2 µM -1% | [12]; at 3.7 µM 9% | [12]; at 11.0 µM 1% | [12]; at 33.0 µM 4% | [12]; at 100.0 µM 23% | [13]; at 1.2 µM 1% | [13]; at 3.7 µM 2% | [13]; at 11.0 µM 4% | [13]; at 33.0 µM 8% | [13]; at 100.0 µM 25% | [14]; at 1.2 µM -2% | [14]; at 3.7 µM 1% | [14]; at 11.0 µM 9% | [14]; at 33.0 µM 32% | [14]; at 100.0 µM 65% | [15]; [17] 9% | [15]; [18] 46% | [16]; at 1.2 µM 3% | [16]; at 3.7 µM 18% | [16]; at 11.0 µM 43%
active: [5]; at 50.0 µM 82.2% | [5]; at 100.0 µM 80% | [15]; at 50.0 µM 80.7% | [16]; at 33.0 µM 78% | [16]; at 100.0 µM 91%
